The source of these data is PubChem BioAssay.

Unmarked numbers belong to inactive results. The source made the active and inactive calls.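 The calls were made as follows: active = inhibition above the hit cutoff set in the earlier primary screen (cut at about 27% in these data); inactive = the rest.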

Chain of Protein phosphatase methylesterase 1 (Homo sapiens) (Q9Y570 whole entry, looked up): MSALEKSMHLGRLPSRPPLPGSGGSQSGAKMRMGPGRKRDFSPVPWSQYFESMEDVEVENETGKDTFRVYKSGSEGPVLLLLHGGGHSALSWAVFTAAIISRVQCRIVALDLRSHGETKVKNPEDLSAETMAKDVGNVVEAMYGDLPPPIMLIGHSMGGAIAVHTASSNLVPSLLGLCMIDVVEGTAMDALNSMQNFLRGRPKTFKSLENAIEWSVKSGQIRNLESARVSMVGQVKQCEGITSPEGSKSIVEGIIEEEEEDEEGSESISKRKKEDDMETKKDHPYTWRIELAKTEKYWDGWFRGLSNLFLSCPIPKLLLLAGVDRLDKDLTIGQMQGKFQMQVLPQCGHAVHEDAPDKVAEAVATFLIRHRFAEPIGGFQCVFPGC

The experiment concerns the target Protein phosphatase methylesterase 1 (Homo sapiens) (UniProt Q9Y570). Nature of the experiment: PME-1 inhibitor activity retest, confirmation, biochemical, fluorescence polarization, FP-Rh probe, triplicate (AID 2171).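 Also: 0% = enzyme with DMSO and 100% = wells lacking PME-1.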 As to conditions: recombinant PME-1, FP-Rh probe fluorescence polarization; at 5.9 µM; stronger effect = higher value. (Polarisation of emitted light reports the rotation of a fluorescent probe.)
With `COc1cc2[nH]c3c(N4CCN(c5ccc(Cl)cc5)CC4)ncnc3c2cc1OC`, the inhibition (in general, the change of the read-out against control, counted positive when it falls) was 74.9% (active). For `O=C(N/N=C\c1ccc(COc2ccc([N+](=O)[O-])cc2)o1)c1cccc(Cl)c1` the value was 9.99%; for `Cc1cc2c(N)cccc2nn1`, 7.9%; for `CCc1cccc2c(C(=O)COC(=O)c3ccc([N+](=O)[O-])s3)c[nH]c12`, 24.6%. With `COC(=O)c1ccc(Cn2nnc3c(=O)[nH]c(C4CCN(S(=O)(=O)c5ccc(F)cc5)CC4)nc32)cc1`, the inhibition was 38% (active).

With `CCN(CC)S(=O)(=O)c1cc(NC(=O)C(C)N2CCN(c3ccccn3)CC2)ccc1C` (stereo not given), the inhibition is 18.6%. Under `C=CCc1cccc(/C=N/NC(=O)CNc2cccc3ccccc23)c1O` stands 17.8%; under `COC(=O)/C(=C(O)\C=C\c1ccccc1[N+](=O)[O-])c1nc2ccccc2[nH]1`, 21.9%; under `COc1ccc(Nc2ncnc3sc(-c4ccccc4)cc23)cc1`, 10.1%. Under `CC(=O)c1cc(O)c2ccccc2c1O` stands 22.5%; under `COc1ccc2c(Cl)c(C(=O)N/N=C/c3c(C)[nH]c4ccccc34)sc2c1`, 18.5%; under `O=c1cc(-c2ccccc2Cl)oc2c(NS(=O)(=O)c3cc(Cl)cc(Cl)c3O)ccc(O)c12`, 47.1% (active). Under `O=C(c1sc2ccccc2c1Cl)N1CCN(c2ncccn2)CC1` stands 24.4%. In the case of `O=C(NNc1c2ccccc2nc2ccccc12)c1ccccc1O`, the inhibition is 65.5% (active).

Consider `Cn1c2ccccc2c2cc(/C=N/NC(=O)c3cc(O)ccc3O)ccc21`, for which the inhibition was 40.5% (active). For `COc1ccc(-c2cc(-c3c(O)c(OC)c4occc4c3OC)[nH]n2)cc1` the value was 19.9%; for `Cc1ccc2cc(C#N)c(SCc3nnc(-c4ccccc4[N+](=O)[O-])o3)nc2c1`, 25.1%. Under `N=C1CCC(=N)c2c1c(O)c1ccccc1c2O` stands 21.1%. Under `COc1ccc(OC)c(N2C(=O)CC(Cc3ccc(C)cc3)C2=O)c1` (stereo not given) stands 0.52%; under `Oc1ccccc1-c1nc2c3ccccc3c3ccccc3c2[nH]1`, 21.4%.

As to `COc1ccc2ccccc2c1C(O)c1nccn1C` (stereo not given), the inhibition was 23.1%. Under `CCn1c(=O)c2cc(C(=O)Nc3ccc(OC)cc3OC)sc2c2ccccc21` stands 21.5%; under `N#Cc1cc2ccccc2nc1SCC(=O)Nc1ccccc1N1CCOCC1`, 20.3%; under `Oc1ccc(/C=N/Nc2ccnc3cc(Cl)ccc23)c(O)c1O`, 51.8% (active).

As to `O=C(O)c1ccccc1-c1ccccc1C(=O)Nc1ccc(-c2nc3cc(Cl)ccc3o2)cc1`, the inhibition is 22.2%.

Regarding `CN(C)S(=O)(=O)c1cccc(NC(=O)c2cc([N+](=O)[O-])ccc2N2CCCCC2)c1`, the inhibition is 43.2% (active). In the case of `Cc1ccc(C)c(NC(=O)COC(=O)c2cc3ccccc3oc2=O)c1`, the inhibition is 22.3%. For `O=C(N/N=C/c1cc(Cl)c(O)c(Cl)c1)c1cc2c(ccc3ccccc32)o1` the value was 38.5% (active); for `Cc1[nH]c2ccccc2c1/C=N/Nc1nc(Nc2ccccc2)nc(N2CCOCC2)n1`, 34.2% (active). For `COc1ccccc1NC(=O)c1cc2ccc(O)cc2o/c1=N\O` the value was 19.6%.

Take `O=[N+]([O-])c1ccc(N/N=C/c2cccc(O)c2O)cc1`: the inhibition was 23.3%. For `COc1ccc(N=Nc2nc3cc(Br)c(Br)cc3n2C)c(OC)c1` the value was 50.6% (active); for `Cc1ccc(NS(=O)(=O)c2ccc3c(c2)C(=O)c2ccccc2C3=O)c(C)c1`, 24.5%; for `CC1CCCCN1S(=O)(=O)c1ccc(C(=O)Nc2ccccc2-c2nc3ccccc3[nH]2)cc1` (stereo not given), 8.87%. Under `COc1cc(/C=N/NC(=O)[C@H](Cc2c[nH]c3ccccc23)NC(=O)OCC(C)C)cc([N+](=O)[O-])c1O` stands 35.9% (active); under `CC(=O)Nc1ccc(Nc2nc(C)c([N+](=O)[O-])c(Nc3ccccc3)n2)cc1`, 19.7%. Under `Cc1ccc2nc(/C(C#N)=C/c3ccc(O)c(O)c3)[nH]c2c1` stands 17.9%; under `O=C(NCCc1ccccc1)c1ccc2nc(-c3ccco3)c(-c3ccco3)nc2c1`, 15.6%; under `CCOC(=O)/C(=N\Nc1ccc(Cl)cc1)c1csc(Nc2ccccc2)n1`, 14.4%.

As for `NNc1nc2cc3c(cc2s1)OCCO3`, the inhibition is 8.82%.
